Assay outcomes: PubChem BioAssay, National Center for Advancing Translational Sciences (NCATS)
Hits are enriched below; roughly 17% of the tested compounds scored in any of these assays.
DT40 TDP1 no CPT = qHTS for Inhibitors of human tyrosyl-DNA phosphodiesterase 1 (TDP1): qHTS in cells in absence of CPT | AID 686978, 2013 | Potency, µM (highest dose often 46.2 µM), usual class: inhibitors | DT40 Tdp1-/- hTDP1 cells, no CPT, ATP luminescence, 48 h | hit rate 15% among 420,000; note: nearly all actives have a fitted effect of over 55% in size
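Seeded 400 DT40-hTDP1 cells/well (vehicle DMSO, no 20 nM CPT); pinned compounds; ≥48 hr at 37 °C; CellTiter-Glo luminescence as viability measure.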
ATXN2 expr inh = ATXN2 expression inhibition | HEK-293 ATXN2-luciferase reporter, luminescence, 24 h | Potency, µM (series often up to 57 µM), actives largely listed as inhibitors | hit rate 0.72% among 360,000 | AID 1745845; note: nearly all actives have a fitted effect of over 55% in size
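ATXN2-luciferase reporter cells (luciferase flanked by upstream and downstream ATXN2 gene portions) were treated 24 h at 37 °C with compounds at up to 57 uM. SteadyGlo luminescence gave expression; GF-AFC fluorescence gave viability.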
TGFb SMAD3 inh = blocks TGF-b signaling. HepG2 CAGA-GFP TGF-b/SMAD3 reporter, GFP fluorescence, 18 h; TGF-beta stimulated, 500 pg/mL final. Potency, µM (series often up to 46.1 µM), hits mostly inhibitors. hit rate 1.2% among 410,000. AID 588855; note: nearly all actives have a fitted effect of over 65% in size
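HEPG2 CAGA-GFP cells (1000/well, DMEM with 1% FBS) were pre-incubated 2 h at 37 degrees C, given compound by pin tool, then stimulated with TGF-beta at 500 pg/mL final for 18 h before per-cell GFP fluorescence imaging.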
HepG2 viability = kills HepG2 cells in TGF-b inhibitor counter-screen | HepG2 CAGA-GFP viability, ATP luminescence, 18 h | Potency, µM (top dose mostly 46.1 µM), most hits filed as cytotoxic | hit rate 0.76% among 410,000 | AID 588856
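CellTiter-Glo luminescence gave cytotoxicity after 18 hours at 37 degrees C. The cells were HepG2 CAGA-GFP in 1% FBS DMEM, stimulated with 500 pg/mL TGF-beta after compound addition. %Activity was normalised to no-cell wells (complete cell-killing) and DMSO (no toxicity), and curves were fitted and classified.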
S2 tox = reduces viability in counter-screen for ATXN expression inhibitors; S2 cells (HEK-293 line with an ATXN2-luciferase reporter) viability, CellTiter-Fluor protease fluorescence, 24 h; Potency, µM (highest dose often 56.7 µM), usual class: cytotoxic; hit rate 0.49% among 400,000; AID 651635; note: nearly all actives have a fitted effect of over 40% in size
DT40 TDP1 CPT = growth inhibition of DT40 Tdp1-/-;hTDP1 cells with camptothecin (screen for TDP1 inhibitors) | chicken DT40 Tdp1-/-;hTDP1 cells + 20 nM CPT, ATP luminescence, 48 h | Potency, µM (titrated, usually from 46.2 µM), usual class: inhibitors | hit rate 12% among 420,000; note: nearly all actives have a fitted effect of over 55% in size
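Cell growth measured by CellTiter-Glo luminescence after a minimum 48 h, 37 C compound exposure with 20 nM CPT in Tdp1-knockout DT40 cells stably expressing hTDP1, seeded 400/well; qHTS titration format.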
A number is an active result; – = inactive; ? = inconclusive; · = no result given; [ ] = another dose, or the depositor's remark. Calls come from the whole dose curve; as a rule, active = well fitted curve in the direction sought with a large enough effect; inconclusive = small, poorly fitted or top-dose-only effect, or another doubt; inactive = no such curve, though single readings can be large; an effect the other way counts as inactive or inconclusive.

SMILES | DT40 TDP1 no CPT | ATXN2 expr inh | TGFb SMAD3 inh | HepG2 viability | S2 tox | DT40 TDP1 CPT
CNC(=S)N/N=C/c1ccc(OCC(=O)Nc2c(C)cc(C)cc2C)c(OC)c1 | ? | – | – | – | – | 20.6µM
CCN(C(=O)CSc1nc(N)cc(=O)[nH]1)c1c(N)n(Cc2ccccc2)c(=O)[nH]c1=O | – | – | – | – | ? | –
CCN(C(=O)CSc1nc(C)nc2sc3c(c12)CCC3)C1CCS(=O)(=O)C1 (configuration not stated) | 20.6µM | – | – | – | – | ?
COc1ccccc1CNc1ncnc2ccc(-c3ccc(N(C)C)cc3)cc12 | 13µM | · | · | · | · | 16µM
Cc1ccc2[nH]c(O)c(N=Nc3ccccc3[N+](=O)[O-])c2c1 | 5.8µM | – | – | – | ? | 8.2µM
CCCC(=O)NC1CC(=O)N(c2ccc3c(c2)OCCO3)C1 (configuration not stated) | – | · | – | – | · | –
COc1cc(Cl)c(CN2CCCC(CO)(Cc3cccc(Cl)c3)C2)cc1OC (configuration not stated) | ? | – | ? | – | – | 18.4µM
O=C(Nc1ccc(S(=O)(=O)Nc2ncccn2)cc1)c1cc(=O)c2ccccc2o1 | – | – | – | – | – | –
Cc1ccc(Cl)cc1N1CCN(C(=O)c2noc(C(C)C)c2[N+](=O)[O-])CC1 | ? | – | – | – | – | 23.1µM
COC(=O)CC1C(=O)NCCN1C(=O)c1ccc(S(=O)(=O)N2CCOCC2)cc1 (configuration not stated) | – | – | – | – | – | –
CCc1nc2ccc(C(=O)NCCCN3CCCC3=O)cn2c1N(CC)Cc1cccc(Br)c1 | ? | – | – | – | – | 21µM
COc1ccc(S(=O)(=O)Cc2ccccc2)cc1N | ? | – | – | – | – | 9.2µM
COCCNC(=O)c1ccc(-c2cn[nH]c2)c2ccoc12 | – | – | – | – | – | ?
CC(C)(C)n1nnnc1C(c1ccccc1)N1CCN(c2ncccn2)CC1 (configuration not stated) | – | – | · | · | – | –
COc1ccc(-c2ccc(N(C)C)cc2)cc1[C@H]1[C@@H]2C=CCC[C@@]2(C)C(=O)N1Cc1ccccc1 | 20.6µM | – | ? | – | – | 29.1µM
CCOC(=O)C(C)Oc1cccc2c(=O)n(CC(=O)Nc3ccc(OC)cc3)ccc12 (configuration not stated) | – | – | – | – | – | –
CCn1c(C)c(C)c2cc(C(=O)N3CCN(c4ccccc4)CC3)ccc21 | ? | – | ? | – | – | 18µM
O=C(NCCc1ccc(Cl)cc1)C(=O)NCC(c1ccco1)S(=O)(=O)c1cccs1 (configuration not stated) | ? | · | – | – | · | 18µM
CC(=O)c1ccc(Nc2nc(C(N)C3CCCCC3)cs2)cc1 (configuration not stated) | 12µM | – | – | – | – | 13µM
COc1ccc2oc(C(=O)OCC(=O)NC(C)(C#N)C3CC3)c(C)c2c1 (configuration not stated) | – | – | – | – | – | –
COc1ccc(/C=C/c2nc(-c3ccccc3O)n[nH]2)cc1OC | ? | – | – | – | ? | ?
CCCC1=Nc2cc(C(=O)N3CCC(C)CC3)ccc2Sc2ccc(C)cc21 | – | – | – | – | – | –
CSc1ccccc1OCc1cc(C(=O)N2CCN(C)C(c3ccccc3)C2)no1 (configuration not stated) | – | – | – | – | – | 21µM
COc1ccccc1-n1c(C)nnc1SCC(=O)Nc1cccc(C(C)=O)c1 | – | – | – | – | – | –
COC(=O)c1ccccc1NC(=O)c1cccc(NC(=O)c2ccc(Br)o2)c1C | 1.84µM | – | – | – | – | 2.91µM
SMILES | DT40 TDP1 no CPT | ATXN2 expr inh | TGFb SMAD3 inh | HepG2 viability | S2 tox | DT40 TDP1 CPT
CN(CC(=O)Nc1ccc(Cl)c(Cl)c1)Cc1nnc(-c2ccc(F)cc2)o1 | ? | – | ? | – | – | ?
CC(=O)N(Cc1ccc(F)cc1)C1=C(NCCc2ccccc2)C(=O)c2ccccc2C1=O | 1.8µM | 13µM | ? | 4µM | 28µM | 1.8µM
CCCSc1ccc([C@H]2N[C@@](Cc3ccccc3)(C(=O)OC)[C@H]3C(=O)N(CC)C(=O)[C@@H]23)cc1 | 18µM | – | – | – | – | 18µM
Cc1ccc(-c2cnc(-c3ccccc3C(=O)O)o2)cc1 | – | – | – | – | – | –
OCCNc1nc(-c2cccs2)nc2ccccc12 | – | · | · | · | · | –
COc1ccc(N(CC(=O)N2CCN(c3ccccc3)CC2)S(=O)(=O)c2c(C)nn(C)c2C)cc1 | ? | – | – | – | – | –
Cc1ccc(-c2nnc3c(C(F)(F)F)nc4ccccc4n23)cc1 | 20.6µM | – | ? | – | ? | 20.6µM
CSc1nc(Cl)c(Cc2ccc(OC(C)C)cc2)c(N(C)C)n1 | 16.4µM | – | – | – | – | ?
CC1(Cc2ccccc2Cl)C(=O)Nc2c(Cl)ccc(Cl)c21 (configuration not stated) | ? | ? | ? | – | ? | ?
COC(=O)/C=C(\C)N=Nc1c(O)[nH]c2ccccc12 | ? | – | ? | – | – | –
COC(=O)c1c(C)oc2c1cc(NS(=O)(=O)c1cccs1)c1ccccc12 | – | – | – | – | – | –
C#CCn1c(=NC(=O)c2ccc(Br)s2)sc2cc(NC(C)=O)ccc21 | – | – | – | – | – | –
COc1cccc(C(=O)Nc2ccc3c(cc2=O)[C@@H](NC(C)=O)CCc2cc(OC)c(OC)c(OC)c2-3)c1 | 2.9µM | – | ? | – | – | 6.5µM
COCCn1c(SCC(=O)Nc2ccc(F)c(Cl)c2)nc2c(oc3ccccc32)c1=O | ? | – | ? | – | – | 5.2µM
CC1(C)C(=O)Nc2ccccc2N1C(=O)CSc1nnc2ccccn12 | – | · | – | – | – | –
Cc1ccc(C(=O)NC(=S)N2CCCC2)cc1 | – | – | – | – | – | –
O=c1[nH]c(C(F)(F)F)nc2ccc3ccccc3c12 | – | – | – | – | – | –
O=C1c2ccccc2C(=O)c2c1cccc2-n1nnc2ccccc21 | – | – | – | – | – | –
Cc1ccc(C)c(CN2CCC(CNC(=O)Cn3ncc4c([nH]c5ccccc54)c3=O)CC2)c1 | 14.6µM | – | – | – | – | ?
Cc1nc(SCC(=O)NC2(C#N)CCCC2)n(CC(C)C)c1C | ? | – | – | – | – | –
O=C(/C=C/c1ccco1)NC(=S)Nc1cccc(-c2nc3ccccc3s2)c1 | 5.8µM | – | – | – | – | 4.6µM
O=C1C(Cc2ccc(F)cc2)SC(=Nc2ccccc2)N1c1ccccc1 (configuration not stated) | 23.1µM | – | – | – | – | ?
c1ccc(N/N=C2\CCCc3ccccc32)nc1 | – | – | – | – | – | –
Cc1ccc2occ(CN3CCOc4ccc(C(C)(O)COc5ccccc5)cc4C3)c(=O)c2c1 (configuration not stated) | ? | · | · | · | ? | –[9.04 µM]
NS(=O)(=O)c1ccc(CCNc2ccn3nc(-c4ccccc4)cc3n2)cc1 | ? | – | – | – | – | 26µM
Cc1c(C(=O)N(Cc2ccncc2)CC2CCCO2)oc2c(F)cccc12 (configuration not stated) | – | – | – | – | – | –
Cc1ccc(NC(=O)c2ccc3c(c2)OCO3)cc1S(=O)(=O)N1CCOCC1 | ? | · | – | – | – | ?
O=C1C2C3C=CC(CC3)C2C(=O)N1c1ccc(F)cc1 (configuration not stated) | – | – | ? | – | ? | –
O=C(N/N=C/C(Br)=C/c1ccccc1)c1n[nH]c2c1CCC2 | 4.1µM | – | – | – | – | 2.6µM
